Results on 67 molecules are retold here after ChEMBL document CHEMBL3988442, “University of Dundee, Small-Polar-MMV Screening Library” (2021).

Out of some 48,000 compounds screened, about 13,000 (27%) showed an effect of 50% or more. The list shows a part of the results.

The subject of this test is Wolbachia pipientis. Nature of the test: Anti-Wolbachia Cell-Based Screen. It is filed as functional. Also on record: scale not given: in the data most compounds retested in dose-response had high values. The following applies: 5 µM.
Turning to `O=C(O)C(F)(F)F.OCCOCc1n[nH]c2c1CN(Cc1ccco1)C2`, the “Percent Effect” value is 3.715%.

As for `CC(C)CCN1CCCC12Cc1ccccc1CNC2=O` (configuration not stated), the “Percent Effect” value worked out at 106.1%.

Take `COc1c(CNCCC(=O)NC2CCCCC2)c(C(C)C)nn1C`: the “Percent Effect” value was 109.1%.

On to `Cc1cc(C[C@@H]2COC[C@@H]2NC(=O)CCN2Cc3ccccc3C2)on1`, for which the “Percent Effect” value is recorded as -14.09%.

As to `CS(=O)(=O)N1CCOCC2(CN(Cc3ccc(F)cc3)CCO2)C1.O=C(O)C(F)(F)F` (configuration not stated), the “Percent Effect” value is listed as -3.432%.

For the molecule `CC1CCCN(Cc2coc(-c3cccc(F)c3)n2)C1` (configuration not stated), the “Percent Effect” value is listed as -1.096%.

Turning to `COCCOc1ccc(NC(=O)N2CCCC2c2cccs2)cn1` (configuration not stated), the “Percent Effect” value was -5.356%.

Take `Cc1cccc(C2(NCCCS(C)(=O)=O)CCCC2)c1`: the “Percent Effect” value is given as -2.725%.

On to `NC(=O)c1cc(C2CCCN(CCc3ccccn3)C2)n[nH]1` (configuration not stated), for which the “Percent Effect” value is -3.119%.

For the molecule `O=C(NC(CN1CCCC1)c1ccccc1)c1c(O)cc(F)cc1F` (configuration not stated), the “Percent Effect” value is reported as -3.42%.

As for `CCOc1cccc(C(C)NC(=O)N2CCC(C(N)=O)CC2)c1` (configuration not stated), the “Percent Effect” value was -12.9%.

As for `CC(C)N(C)Cc1cn2c(n1)CN(C(=O)Cc1ccsc1)CC2.O=C(O)C(F)(F)F`, the “Percent Effect” value is recorded as -0.9088%.

As for `O=C(O)C(F)(F)F.O=C(c1cccnc1)N1CCCC2(COCCN(c3ccccc3)C2)C1` (configuration not stated), the “Percent Effect” value was determined as 104.3%.

In the case of `Cc1nn2c(N3CCC(C(N)=O)CC3)cc(-c3ccccc3)nc2c1C`, the “Percent Effect” value is 0.08495%.

Consider `Cn1cnnc1C1CCN(C(=O)CCCOc2ccccc2F)CC1`, for which the “Percent Effect” value is reported as -1.592%.

With `CSC1(CNC(=O)c2ccn(-c3ccccc3F)n2)CCOCC1`, the “Percent Effect” value was -3.806%.

Turning to `O=C(O)c1cc(-c2ccoc2)cc(S(=O)(=O)NC2CC2)c1`, the “Percent Effect” value is on record as 13.87%.

With `CCOC(=O)C1(Cc2ccc(Cl)cc2)CCN(Cc2ncc[nH]2)CC1`, the “Percent Effect” value came out at -10.72%.

In the case of `N#Cc1cccc(NC(=O)CCn2nc(-c3cccs3)oc2=O)c1`, the “Percent Effect” value was found to be 113.1%.

On to `C=Cn1ncc(CN2C[C@@H]3CCCN3C[C@H]2Cc2ccccc2)c1C`, for which the “Percent Effect” value is reported as 116.6%.

Turning to `COc1cccc(OCCc2cncc(C(N)=O)c2)c1`, the “Percent Effect” value is on record as -19.41%.

For `CN1CCN(c2cc(NC(=O)Cn3ccc4ccccc43)ncn2)CC1`, the “Percent Effect” value is reported as -1.04%.

Take `CNC(=O)[C@@H]1C[C@@H](NC(=O)CCCc2cccs2)CN1C1CCOCC1`: the “Percent Effect” value came to -14.74%.

With `COc1ncccc1CN1C[C@H]2C[C@@H](C(=O)NCC3CC3)N(C)[C@H]2C1.O=C(O)C(F)(F)F.O=C(O)C(F)(F)F.O=C(O)C(F)(F)F`, the “Percent Effect” value was found to be 107.4%.

For `CSc1ccccc1CN1C[C@H]2CC[C@@H]1CN(Cc1[nH]cnc1C)C2`, the “Percent Effect” value is listed as -3.423%.

For the molecule `O=C1[C@H]2CC[C@H](CN(Cc3nnc(C4CC4)o3)C2)N1Cc1cscn1`, the “Percent Effect” value was 105.2%.

Turning to `CC1CCN(C(=O)c2cnc3cc(C(=O)N(C)C)n(C)c3c2)CC1`, the “Percent Effect” value was found to be 124.9%.

Take `Cc1ccc(NCc2ccccc2C#N)cc1-n1cnnn1`: the “Percent Effect” value is given as 14%.

Turning to `NC[C@H]1CC[C@H](C(NC(=O)CC2CCCCC2)c2ccccn2)CC1` (some centres not stated), the “Percent Effect” value came out at 140.5%.

On to `CC(C)CN(C)c1ccc(C(=O)N2CCCC2c2cnn(C)c2)cn1` (configuration not stated), for which the “Percent Effect” value is -4.627%.

As for `CN(CCC#N)C(=O)Cc1csc(-c2ncccn2)n1`, the “Percent Effect” value is on record as 2.424%.

Take `Cc1noc([C@@H]2C[C@H](NC(=O)NC3CCCCC3)CN2C)n1`: the “Percent Effect” value is recorded as -10.92%.

Turning to `CSc1[nH]nc(NC(=O)c2ccccc2)c1C#N`, the “Percent Effect” value came out at 100.8%.

For `O=C(O)C(F)(F)F.O=C(O)C(F)(F)F.c1ccc(N2CC[C@H](OCC3CC3)[C@@H]2Cc2cccnc2)nc1`, the “Percent Effect” value is recorded as 102.1%.

As to `c1ccc(CCCn2cc(-c3nc(CN4CCOCC4)no3)nn2)cc1`, the “Percent Effect” value was -30.42%.

Regarding `O=C(Cc1ccc(O)c(Cl)c1)N1CCCCC1CCn1cccn1` (configuration not stated), the “Percent Effect” value was -6.522%.

Turning to `CCS(=O)(=O)NCCCNc1ncnc2cc(F)c(F)cc12`, the “Percent Effect” value is on record as -7.857%.

Regarding `Cc1cc(C(=O)N2CCNC(c3ccccc3)C2)c2ccc(F)cc2n1` (configuration not stated), the “Percent Effect” value turned out to be 81.03%.

`CCc1noc(CN2CCN(C(=O)c3ccccn3)CC2)n1`: the “Percent Effect” value was found to be -5.851%.

Take `COCC(=O)N1Cc2cnc(Cc3ccc(OC)cc3)nc2C1`: the “Percent Effect” value was -9.911%.

`Cn1ccnc1-c1noc(NCc2ccc(Br)cc2)n1`: the “Percent Effect” value was found to be 0.2508%.

With `O=C(NCC1CC1)C1CCC2(CCN(C(=O)c3cnccn3)CC2)O1` (configuration not stated), the “Percent Effect” value was determined as 100.2%.

In the case of `Cc1c(C)n(CC(O)CN2CCOCC2)c2c(Cl)cccc12.Cl` (configuration not stated), the “Percent Effect” value is reported as 0.7413%.

Take `C[S+]([O-])CCNC(=O)Nc1cc(F)ccc1-n1cccn1` (configuration not stated): the “Percent Effect” value amounted to -7.044%.

`COCCCN(C)C(=O)c1cccc(Nc2cnccn2)c1`: the “Percent Effect” value came to 100%.

Regarding `CSc1ncccc1C(=O)N1C[C@H]2CC[C@@H]1CN(c1cnccn1)C2`, the “Percent Effect” value is listed as -13.27%.

Consider `CN(C)c1nc2c(c(=O)[nH]1)CCN(C(=O)c1ccc(=O)[nH]c1)C2`, for which the “Percent Effect” value came out at -0.009534%.

`O=C(NCCOc1ncc(Cl)cc1Cl)c1cccnc1`: the “Percent Effect” value is reported as 0.5232%.

In the case of `Cn1cc(CN2CCCN(CCCc3ccccc3)CC2)cn1`, the “Percent Effect” value is 4.066%.

As for `O=C(NCc1cccs1)NCC(O)(c1cccs1)C1CC1` (configuration not stated), the “Percent Effect” value is 4.96%.

For the molecule `Cc1cccc(N2N=C(C(=O)NC(C)Cn3cccn3)CCC2=O)c1` (configuration not stated), the “Percent Effect” value was found to be -20.26%.

As to `NC(=O)C1CCN(CCCNC(=O)Nc2nncs2)CC1`, the “Percent Effect” value is on record as 106.6%.

For `NC(=O)N1Cc2nccn2CC(Cn2ncccc2=O)C1` (configuration not stated), the “Percent Effect” value is given as 106.3%.

As to `CCCc1cc(C(=O)N2CCCC(n3ccnc3C)C2)[nH]n1` (configuration not stated), the “Percent Effect” value is recorded as -7.935%.

On to `COCCN1CCn2cc(CN(C)Cc3ccco3)nc2C1`, for which the “Percent Effect” value came to 6.66%.

Take `Cc1cc(F)ccc1-n1cc(O)c(C(N)=O)n1`: the “Percent Effect” value came to 117.5%.

On to `Cc1ncsc1-c1nnc(C2CCN(Cc3ccccc3F)CC2)o1`, for which the “Percent Effect” value came out at 106.9%.

Regarding `CS(=O)(=O)N1CCN(c2ccnc(N3CCCCC3)n2)CC1`, the “Percent Effect” value was 0.3412%.

Take `CN(Cc1ccc(F)c2cccnc12)C1CCS(=O)(=O)C1` (configuration not stated): the “Percent Effect” value turned out to be 8.686%.

On to `CN(Cc1n[nH]c2c1CCCC2)C(=O)c1cccc(CCC(C)(C)O)c1`, for which the “Percent Effect” value came out at -30.85%.

Take `CN(C)CCO[C@H]1CN(C(=O)c2ccc3c(c2)OCO3)[C@@H]2COC[C@H]12`: the “Percent Effect” value was -7.678%.

For the molecule `CCNC(c1cccnc1)c1cc(C)cc(C)c1` (configuration not stated), the “Percent Effect” value is 1.12%.

Regarding `CN(C)c1cc2c(nn1)CCN(C(=O)c1cc3ccccc3[nH]c1=O)C2`, the “Percent Effect” value is listed as 4.124%.

As to `COc1cc(CNC(=O)Nc2nnc(C(F)(F)F)s2)ccc1O`, the “Percent Effect” value is given as -18.17%.

Consider `CCc1nc(CN2CCCN(C(=O)c3ccco3)CC2)cs1`, for which the “Percent Effect” value is 109.2%.

Consider `CN1CCCN(c2nc(C3CCCC3)nc3c2cnn3C)CC1`, for which the “Percent Effect” value is 2.389%.

`CCNC(=O)N1CCCCC1CCNS(C)(=O)=O` (configuration not stated): the “Percent Effect” value was -13.96%.
